From PubChem BioAssay come the findings set out here.

Broadly, the inhibition is the relative decrease from the control value, in per cent. What is called remaining activity is the signal under treatment as a percentage of the control signal.

The target in assay [1] is Mitogen-activated protein kinase 7 (Homo sapiens) (UniProt Q13164). Description: ERK5 transactivation activators in reporter cells, primary screen, cell-based, HTS (AID 1508626;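 active = luciferase signal above three times the same-plate solvent-only control wells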;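 note: luciferase driven by Gal4-ERK5 fusion binding five Gal4 sites before minimal TATA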). The conditions noted are these: HeLa Gal4-ERK5 transactivation, 18 h, at 5 µM, stronger effect = higher value.
Chain of Mitogen-activated protein kinase 7 (Homo sapiens) (Q13164 whole entry, looked up, the tested form may be a part): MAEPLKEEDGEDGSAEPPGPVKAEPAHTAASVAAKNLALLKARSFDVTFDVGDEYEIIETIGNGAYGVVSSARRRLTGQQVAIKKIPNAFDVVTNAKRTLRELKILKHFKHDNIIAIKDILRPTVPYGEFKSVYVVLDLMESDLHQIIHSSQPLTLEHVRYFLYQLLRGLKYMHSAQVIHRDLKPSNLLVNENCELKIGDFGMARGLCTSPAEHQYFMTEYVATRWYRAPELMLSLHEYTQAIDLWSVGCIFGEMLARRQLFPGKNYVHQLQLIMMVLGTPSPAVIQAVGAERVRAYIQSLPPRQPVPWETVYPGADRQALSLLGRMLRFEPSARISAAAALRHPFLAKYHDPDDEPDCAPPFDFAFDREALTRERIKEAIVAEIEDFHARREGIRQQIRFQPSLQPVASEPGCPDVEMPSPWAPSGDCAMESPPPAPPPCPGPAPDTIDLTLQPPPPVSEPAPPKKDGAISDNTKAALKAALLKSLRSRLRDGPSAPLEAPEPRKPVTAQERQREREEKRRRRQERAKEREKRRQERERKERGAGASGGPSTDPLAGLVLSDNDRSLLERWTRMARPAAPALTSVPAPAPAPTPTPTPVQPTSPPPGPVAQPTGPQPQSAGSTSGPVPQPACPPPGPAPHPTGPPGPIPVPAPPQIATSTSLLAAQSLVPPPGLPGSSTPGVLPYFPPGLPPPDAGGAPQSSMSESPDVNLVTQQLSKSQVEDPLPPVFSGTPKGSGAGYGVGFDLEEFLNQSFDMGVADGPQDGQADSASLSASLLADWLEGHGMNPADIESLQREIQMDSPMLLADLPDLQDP
Assay [2] is described as follows: polyglutamine-triggered caspase-3 activation inhibitors, cell-based (AID 1583). The following applies: polyglutamine-induced caspase-3 activation, cell assay; stronger effect = higher value;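 tested at 10 µM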.
Assay [3] can be described thus: suppressors of polyQ aggregation in yeast, 75Q-TubU reporter (AID 1593). The conditions noted are these: Yeast 75Q polyglutamine aggregation reporter.
Assay [4] in a line: rescue of polyQ-huntingtin neuronal dysfunction in worms, whole organism, C. elegans mechanosensory neurons, N-terminal huntingtin (AID 1599). The following applies: touch response, stronger effect = higher value.
Assay [5] can be described thus: inhibitors of mitochondrial cytochrome c release, biochemical, purified mitochondria (AID 1603).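 Note: mouse liver mitochondria challenged with calcium chloride; signal normalized to the plate average as 100%.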 The conditions noted are these: stronger effect = lower value.
Assay [6] is described as follows: inhibitors of polyQ protein aggregation (AID 1604). The following applies: polyglutamine-induced protein aggregation inhibition assay; stronger effect = higher value; tested at 2.5 µM.
A short description of assay [7]: hESC survival regulators, cell-based (AID 493140).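 Note: cells exposed to compounds for four days before counting.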 The following applies: human embryonic stem cell survival screen; stronger effect = higher value.
Assay [8] has as its system Aerobactin synthetase IucA (Klebsiella pneumoniae). The assay is described as follows: IucA aerobactin synthetase inhibitors, biochemical, Tocris library, absorbance (AID 1345561).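 Note: 100% = enzyme without compound and 0% = no enzyme.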 The following applies: purified IucA enzyme assay, absorbance (OD) read-out; stronger effect = lower value;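 tested at 8 µM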.
Assay [9] is described as follows: circadian clock period modulators, cell-based, LOPAC library, luminescence reporter (AID 2774).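 Note: values are relative to mean of DMSO wells on each plate.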 The following applies: circadian reporter cells, at 7 µM, actives lie on both sides.
The test system of assay [10] is Hepatitis C virus NS3 helicase. Description: HCV NS3 helicase inhibitors, primary screen, biochemical, fluorescence polarization, LOPAC1280 library (AID 687035; in the data active = inhibition above about 37%). The conditions noted are these: Purified HCV NS3 helicase, Cy5-dT15 ssDNA binding fluorescence polarization; stronger effect = higher value; concentration not given here.
Assay [11] in a line: Cy5 fluorescence quenching or enhancement artefacts, artefact control for HCV NS3 helicase inhibitor project, biochemical, LOPAC1280 (AID 687037). The conditions noted are these: Cy5-DNA-NS3h complex fluorescence interference counterscreen.
Assay [12] is described as follows: phospholipid biosynthesis inhibitors in animal cells, primary screen, cell-based, LOPAC library, screen 4 (AID 1347384). The following applies: phospholipid biosynthesis inhibition screen, at 10 µM.
Assay [13] can be described thus: modifiers of HSF1 nuclear foci, imaging, Selleck Cancer Library (AID 1347162; in the data active = plate-normalised HSF1 focus index below about 0.46). The following applies: human cells, at 10 µM; SSMD: measured here: HSF1 foci SSMD mean; cell count: measured here: cell number; plate-normalised HSF1 focus index: stronger effect = lower value.

SMILES strings stand for the structures. Where “and” joins values, the source holds several entries; their conditions need not be identical. Equal values may be shown once. For some of these results: Potency and affinity values are given separately. Calls of active or inactive are those of the source. Unless noted, the rule behind the calls is not given here.

`C/C(=C\C(=O)OCCCCCCCCC(=O)O)C[C@@H]1OC[C@H](C[C@@H]2O[C@H]2[C@@H](C)[C@H](C)O)[C@@H](O)[C@H]1O`: the luciferase signal in [1] was 48 AU (inactive).
As to `CC[C@H]1OC(=O)[C@H](C)[C@@H](O[C@H]2C[C@@](C)(OC)[C@@H](O)[C@H](C)O2)[C@H](C)[C@@H](O[C@@H]2O[C@H](C)C[C@H](N(C)C)[C@H]2O)[C@](C)(O)C[C@@H](C)CN(C)[C@H](C)[C@@H](O)[C@]1(C)O`, the inhibition in [2] was 6.36%. The molecule further displayed a score in [3] of 1.1. In [4], this molecule returned a rescue above control of 0.7. Also, in assay [5], the cytochrome c release ratio worked out at 1.04. For the same molecule, the inhibition of aggregation in [6] turned out to be 65.2%. Moreover, in [1], the luciferase signal is 20 AU (inactive).
As to `Cc1c(C(=O)NN2CCCCC2)nn(-c2ccc(Cl)cc2Cl)c1-c1ccc(I)cc1`, in assay [7], the survival is 93 (inactive). Moreover, the remaining activity in assay [8] is 112% (inactive).
`CN1CC(=O)N2[C@H](c3ccc4c(c3)OCO4)c3[nH]c4ccccc4c3C[C@@H]2C1=O`: the luciferase signal in assay [1] is 40 AU (inactive).
In the case of `COc1ccc(C[C@H](C)NC[C@@H](O)c2ccc(O)c(NC=O)c2)cc1`, the remaining activity in assay [8] is 116% (inactive).
As for `Cc1cnc(C(=O)NCCc2ccc(S(=O)(=O)NC(=O)NC3CCCCC3)cc2)cn1`, in [9], the period change is 0.035 h (inactive). In assay [7], the survival is 31.5 (inactive). Also, in assay [10], the inhibition was -1% (inactive). Also, in assay [11], the fluorescence ratio (interference) is 1 (inactive). For the same molecule, in [12], the call was inactive.
Consider `CC(C)NCC(O)c1ccc(NS(C)(=O)=O)cc1` (centres undefined), for which, in assay [9], the period change was -0.07 h (inactive). In assay [7], the survival was 2.17 (inactive). The inhibition in assay [10] was -2% (inactive). In assay [11], the fluorescence ratio (interference) is 1 (inactive). Moreover, the remaining activity in [8] was 91.3% (inactive). Also, the result in [12] was inactive.
Turning to `CN(C)CCCC1(c2ccc(F)cc2)OCc2cc(C#N)ccc21` (centres undefined), the period change in [9] is -0.06 h (inactive). Besides, in [10], the inhibition is -4% (inactive). Besides, in assay [11], the fluorescence ratio (interference) was 1 (inactive). Moreover, the remaining activity in [8] is 108% (inactive). Further, the molecule was called inactive in assay [12]. Moreover, the luciferase signal in assay [1] is 68 AU (inactive).
Consider `CCOC(=O)c1ccc(OC(=O)CCCCCN=C(N)N)cc1`, for which the survival in assay [7] is 18.2 (inactive). In [8], the remaining activity is 124% (inactive).
Turning to `CC(CCCCC(=O)Nc1ccc(C(F)(F)F)cc1)NCCc1cnc[nH]1` (centres undefined), the remaining activity in [8] was 92.5% (inactive).
For the molecule `CCN(CC)CC#CCOC(=O)C(O)(c1ccccc1)C1CCCCC1` (centres undefined), the period change in assay [9] is -0.025 h (inactive). For the same molecule, in assay [7], the survival is 12.5 (inactive). The inhibition in [10] is -3% (inactive). For the same molecule, the fluorescence ratio (interference) in assay [11] was 0.9 (inactive). Also, the call in [12] was inactive. For the same molecule, the luciferase signal in assay [1] was 68 AU (inactive).
As to `CC(C)C[C@H](NC(=O)[C@@H](O)[C@H](N)Cc1ccccc1)C(=O)O`, the period change in [9] is 0.15 h (inactive). In addition, the inhibition in [10] was -4% (inactive). Also, in assay [11], the fluorescence ratio (interference) was 1 (inactive). Besides, in [8], the remaining activity is 117% (inactive). In addition, in [13], the SSMD was 2.45, the cell count came out at 7080 and the plate-normalised HSF1 focus index is 1.13 (inactive). Moreover, the molecule was classed as inactive in assay [12].
In the case of `O=C1CN2Cc3c(ccc(Cl)c3Cl)N=C2N1`, in assay [13], the SSMD is 2.08 and 2.35; the cell count is 7390 and 7000; the plate-normalised HSF1 focus index was 1.08 (inactive) and 1.14 (inactive). Also, the luciferase signal in [1] is 40 AU (inactive).
